This note sets out measurements from PubChem BioAssay (Tox21).

Records with an inconclusive call do not appear. Some compounds were tested as several samples or in several runs, with calls that do not always agree. The source made the active and inactive calls. Unless noted, the call rests on the fitted dose curve; in most records, active means well fitted curve in the direction sought with a large enough effect in the repeat runs; inconclusive means weak or mixed curves; inactive means no such curve, though single readings can be large; an effect the other way counts as inactive or inconclusive.

Assay [1] in a line: qHTS assay to identify small molecule agonists of the sonic hedgehog signaling (Shh) pathway (AID 1259368; calls by dose curve;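 further: NIH/3T3-derived 3T3Gli1-Luc cells carrying a stable Gli1-driven firefly luciferase reporter; series mostly up to about 92 µM; nearly all actives have a fitted effect of over 15% in size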). The essentials: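 NIH/3T3-derived 3T3Gli1-Luc cells with stably integrated Gli1-driven firefly luciferase, 2,000 cells/well, compounds added after 4 hr. Incubated 24 hr at 37C, 5% CO2; luminescence read after 30 min with luciferase reagent at room temperature.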
For orientation: In qHTS, concentration-response curves come from the screen itself.

Assay [2] is described as follows: qHTS assay to identify small molecule antagonists of the sonic hedgehog signaling (Shh) pathway (AID 1259369; calls by dose curve; further: nearly all actives have a fitted effect of over 45% in size). The essentials: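 NIH/3T3-derived Gli1-Luc reporter cells plated 4 h, dosed with compound, then stimulated with conditioned medium for 24 h at 37 C. Firefly luciferase luminescence read after 30 min with detection reagent at room temperature.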
In assay [3] the target is Estrogen receptor beta (Homo sapiens) (UniProt Q92731). In words: qHTS assay to identify small molecule agonists of the estrogen receptor beta (ER-beta) signaling pathway (AID 1259377; active means well fitted activation curve with a large enough effect in the signal ratio in the repeat runs, not every such curve was filed as active; the % refers to the signal ratio). Summed up: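 In HEK293T cells bearing a UAS-beta-lactamase reporter under ER-beta control, DMSO-delivered compounds were incubated for 16 hr at 37C. Activity was detected as fluorescence 2 hours after LiveBLAzer B/G FRET substrate addition.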

Assay [4] has the same target. In words: qHTS assay to identify small molecule antagonists of the estrogen receptor beta (ER-beta) signaling pathway (AID 1259378; active means well fitted inhibition curve with a large enough effect in the signal ratio in the repeat runs, not every such curve was filed as active; the % refers to the signal ratio). The essentials: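 Antagonist mode: compounds added to beta-lactamase reporter HEK293T ER-beta-UAS cells stimulated with E2 (1nM final), 16 hr at 37C. LiveBLAzer B/G FRET substrate, 2 hours room temperature, fluorescence read-out.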
Assay [5] in a line: qHTS assay to identify small molecule agonists of the androgen receptor (AR) signaling pathway in the presence of an antagonist - cell viability counter screen (AID 1259379). Further: nearly all actives have a fitted effect of over 25% in size. Further: potency means the concentration at half of the fitted maximal effect. The essentials:
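MDA-kb2 cells (MMTV-luciferase, AR/GR), 3,000/well, 5 h attachment, then 3.0 µM nilutamide (final) and compounds at 15 concentrations. Viability by CellTiter-Fluor fluorescence after 16 h at 37 °C, 0% CO2, in the reporter wells.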

A short description of assay [6]: qHTS assay to identify small molecule agonists of the estrogen receptor beta (ER-beta) signaling pathway - cell viability counter screen (AID 1259380). Further: nearly all actives have a fitted effect of over 30% in size. Summed up: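 ER-beta-UAS-bla HEK293T cells in medium with 2% charcoal-stripped FBS, pre-incubated 6 hr, then treated 16 hr at 37C. Cytotoxicity read in the same wells by CellTiter-Glo luminescence after 30 min at room temperature.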

Assay [7] can be described thus: qHTS assay to identify small molecule antagonists of the estrogen receptor beta (ER-beta) signaling pathway - cell viability counter screen (AID 1259382).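 Further: HEK293T cells carrying ER-beta-UAS-bla reporter stimulated with estradiol; series mostly up to about 92 µM; nearly all actives have a fitted effect of over 55% in size.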 Summed up:
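ER-beta-UAS-bla HEK293T cells in 2% charcoal-stripped FBS medium, treated with compound plus 1 nM 17-beta-estradiol for 16 h at 37C. Viability read by CellTiter-Glo luminescence after 30 min at room temperature in the same wells.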

Assay [8] can be described thus: qHTS assay to identify small molecule agonists or antagonists of the thyroid stimulating hormone receptor (TSHR) signaling pathway - wild type cell line counter screen (AID 1259384; calls by dose curve). Summed up: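 Counter screen in untransfected Hek293: compounds (15-point titration, triplicate) plus phosphodiesterase inhibitor Ro20-1724 added after 18 h plating; 30 min RT. Intracellular cAMP via competitive d2/cryptate immunoassay, 1 h incubation.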

For assay [9], the target named is Thyrotropin receptor (Homo sapiens) (UniProt P16473). In words: qHTS assay to identify small molecule antagonists of the thyroid stimulating hormone receptor (TSHR) signaling pathway (AID 1259385; calls by dose curve; further: nearly all actives have a fitted effect of over 20% in size). Summed up:
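Antagonist mode: compound-treated TSHR-expressing HEK293 cells were stimulated with 1.5 ng/mL TSH (final) in presence of Ro20-1724 for 30 min at RT. HTRF cAMP detection after 1 h; each compound tested at 15 concentrations, triplicate.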

A short description of assay [10]: qHTS assay to identify small molecule agonists of the estrogen receptor alpha (ER-alpha) signaling pathway in the presence of an antagonist - cell viability counter screen (AID 1259386).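 Further: series mostly up to about 92 µM; cells exposed to compounds for 22 h at 37 °C before the viability read; nearly all actives have a fitted effect of over 30% in size.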 Summed up: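 Cell viability in VM7Luc4E2 cells (endogenous full-length ER-alpha) measured by CellTiter-Fluor fluorescence in the same wells as the luciferase screen. Cells pre-cultured 5 days in charcoal-stripped serum, then treated 22 h with compounds at 15 concentrations plus 10.0nM ICI-182,780.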

The target in assay [11] is Progesterone receptor (Homo sapiens) (UniProt P06401). Description: qHTS assay to identify small molecule agonists of the progesterone receptor (PR) signaling pathway (AID 1346784; calls by dose curve; further: nearly all actives have a fitted effect of over 30% in size). The essentials: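 Using charcoal-stripped serum (2%) to limit endogenous steroids, PR-UAS-bla HEK 293T cells received compounds for 16 hr at 37C after 6 hr plating; beta-lactamase FRET fluorescence was recorded following 2 hr substrate loading at room temperature.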

The target is the same in assay [12]. In words: qHTS assay to identify small molecule antagonists of the progesterone receptor (PR) signaling pathway (AID 1346795; active means well fitted inhibition curve with a large enough effect in the signal ratio in the repeat runs, not every such curve was filed as active; the % refers to the signal ratio; further: potency means the concentration at half of the fitted maximal effect). The essentials: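 Inhibition of R5020-induced (1 nM final) beta-lactamase reporter signal in PR-UAS-bla HEK293T cells was scored by FRET fluorescence after overnight (16 hr) compound treatment.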
A short description of assay [13]: qHTS assay to identify small molecule agonists of the progesterone receptor (PR) signaling pathway - cell viability counter screen (AID 1346799; calls by dose curve; further: nearly all actives have a fitted effect of over 45% in size). The essentials: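 Cytotoxicity in PR-bla HEK293T cells: 16 h compound, 37C; CellTiter-Glo added post-FRET read; luminescence after 30 min RT.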
Assay [14] in a line: qHTS assay to identify small molecule antagonists of the TGF-beta/Smad signaling pathway - cell viability counter screen (AID 1346824). Further: nearly all actives have a fitted effect of over 50% in size. Summed up:
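Cytotoxicity counter-screen run in the same wells as the beta-lactamase Smad reporter read: CellTiter-Glo luminescence after 30 min at room temperature. HEK 293T SBE-bla cells had 5 hr compound exposure at 37 C with TGF-beta1 (0.25 ng/mL stock).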

Assay [15] can be described thus: qHTS assay to identify small molecule agonists of the TGF-beta/Smad signaling pathway - cell viability counter screen (AID 1346829). Further: top concentration of the series differs between compounds; nearly all actives have a fitted effect of over 45% in size. Summed up:
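Cytotoxicity counter screen: CellTiter-Glo luminescence (30 min, room temperature) measured in the SBE-bla HEK 293T reporter wells after 5 hr compound treatment at 37 C and the 2 hr substrate step.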

A short description of assay [16]: qHTS assay to identify small molecule agonists of the TGF-beta/Smad signaling pathway (AID 1346859; active means well fitted activation curve with a large enough effect in the signal ratio in the repeat runs, not every such curve was filed as active; the % refers to the signal ratio; further: series mostly up to about 77 µM). Summed up: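 Stable Smad binding element-beta-lactamase HEK 293T cells; 5 hr compound exposure at 37 C under 5% CO2; 2 hr room-temperature substrate step; fluorescence excited at 405 nm, collected at 460 nm and 530 nm.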
The target of assay [17] is Thyrotropin-releasing hormone receptor (Homo sapiens) (UniProt P34981). Description: qHTS assay to identify small molecule antagonists of the thyrotropin-releasing hormone receptor (TRHR) signaling pathway (AID 1346877; active means well fitted inhibition curve with a large enough effect in the repeat runs, not every such curve was filed as active; further: series mostly up to about 51 µM). The essentials: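 TRHR-expressing HEK293 cells loaded with calcium dye for 2 h at 37 C; compounds pre-incubated 5 min at room temperature before TRH challenge at 1 nM final. Intracellular calcium fluorescence read kinetically for 3 min; 15 concentrations in triplicate.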

Assay [18] can be described thus: qHTS assay to identify small molecule antagonists of the progesterone receptor (PR) signaling pathway - cell viability counter screen (AID 1346798). Further: series mostly up to about 92 µM; nearly all actives have a fitted effect of over 50% in size. Summed up: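 ATP content as viability readout: CellTiter-Glo luminescence, 30 min room temperature, in PR-UAS-bla HEK293T cells after 16 hr compound/R5020 treatment at 37C and 5% CO2.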
Assay [19] deals with Androgen receptor (Homo sapiens) (UniProt P10275). In words: qHTS assay to identify small molecule agonists of the androgen receptor (AR) signaling pathway in the presence of an antagonist (AID 1259381; calls by dose curve; further: nearly all actives have a fitted effect of over 15% in size). The essentials: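 MDA-kb2 cells carrying MMTV-luciferase (AR/GR responsive), 3,000 cells/well, co-treated with 3.0 uM nilutamide final. Compounds at 15 concentrations, 16 hr at 37C without CO2. Luciferase luminescence read after 30 min with ONE-Glo.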

Assay [20] has as its target Estrogen receptor (Homo sapiens) (UniProt P03372). Description: qHTS assay to identify small molecule agonists of the estrogen receptor alpha (ER-alpha) signaling pathway in the presence of an antagonist (AID 1259383; calls by dose curve; further: top concentration of the series differs between compounds; nearly all actives have a fitted effect of over 15% in size). Summed up: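 VM7Luc4E2 cells express endogenous full-length ER-alpha with an ERE-luciferase reporter and were hormone-deprived for 5 days. Compounds at 15 concentrations were added with 10.0nM ICI-182,780 for 22hr at 37C. Luminescence was read with ONE-Glo.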

Estrogen receptor beta (Homo sapiens), sequence (Q92731 whole entry, looked up): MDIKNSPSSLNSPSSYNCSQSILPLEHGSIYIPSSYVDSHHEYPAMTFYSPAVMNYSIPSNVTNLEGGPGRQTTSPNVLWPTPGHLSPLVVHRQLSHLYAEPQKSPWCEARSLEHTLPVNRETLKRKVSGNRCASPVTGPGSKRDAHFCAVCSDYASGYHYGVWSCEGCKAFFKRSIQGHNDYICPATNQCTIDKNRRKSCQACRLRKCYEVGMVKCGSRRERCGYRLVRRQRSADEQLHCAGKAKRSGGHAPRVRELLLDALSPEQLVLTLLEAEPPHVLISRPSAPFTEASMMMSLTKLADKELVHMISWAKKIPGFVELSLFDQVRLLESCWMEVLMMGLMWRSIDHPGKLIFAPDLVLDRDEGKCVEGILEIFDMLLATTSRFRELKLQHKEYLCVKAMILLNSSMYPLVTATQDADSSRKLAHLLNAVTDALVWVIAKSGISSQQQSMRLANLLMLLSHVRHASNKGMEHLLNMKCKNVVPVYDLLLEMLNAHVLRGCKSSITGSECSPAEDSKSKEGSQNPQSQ
Estrogen receptor (Homo sapiens), sequence (P03372 whole entry, looked up): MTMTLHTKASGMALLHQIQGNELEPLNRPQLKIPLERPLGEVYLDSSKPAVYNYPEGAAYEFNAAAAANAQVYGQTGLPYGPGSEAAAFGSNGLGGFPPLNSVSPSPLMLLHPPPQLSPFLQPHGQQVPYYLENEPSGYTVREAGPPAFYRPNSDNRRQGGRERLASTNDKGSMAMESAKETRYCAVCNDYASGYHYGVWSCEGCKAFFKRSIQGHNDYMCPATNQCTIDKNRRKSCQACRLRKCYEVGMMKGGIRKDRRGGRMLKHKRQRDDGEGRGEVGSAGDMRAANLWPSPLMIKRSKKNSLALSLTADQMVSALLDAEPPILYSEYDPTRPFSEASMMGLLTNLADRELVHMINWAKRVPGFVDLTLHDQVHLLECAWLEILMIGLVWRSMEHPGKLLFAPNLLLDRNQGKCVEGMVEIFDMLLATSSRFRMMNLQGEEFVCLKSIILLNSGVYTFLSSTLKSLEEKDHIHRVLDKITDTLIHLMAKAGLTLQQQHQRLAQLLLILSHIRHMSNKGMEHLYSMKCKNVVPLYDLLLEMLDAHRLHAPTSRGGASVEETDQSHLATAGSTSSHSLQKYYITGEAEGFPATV
Androgen receptor (Homo sapiens), sequence (P10275 whole entry, looked up): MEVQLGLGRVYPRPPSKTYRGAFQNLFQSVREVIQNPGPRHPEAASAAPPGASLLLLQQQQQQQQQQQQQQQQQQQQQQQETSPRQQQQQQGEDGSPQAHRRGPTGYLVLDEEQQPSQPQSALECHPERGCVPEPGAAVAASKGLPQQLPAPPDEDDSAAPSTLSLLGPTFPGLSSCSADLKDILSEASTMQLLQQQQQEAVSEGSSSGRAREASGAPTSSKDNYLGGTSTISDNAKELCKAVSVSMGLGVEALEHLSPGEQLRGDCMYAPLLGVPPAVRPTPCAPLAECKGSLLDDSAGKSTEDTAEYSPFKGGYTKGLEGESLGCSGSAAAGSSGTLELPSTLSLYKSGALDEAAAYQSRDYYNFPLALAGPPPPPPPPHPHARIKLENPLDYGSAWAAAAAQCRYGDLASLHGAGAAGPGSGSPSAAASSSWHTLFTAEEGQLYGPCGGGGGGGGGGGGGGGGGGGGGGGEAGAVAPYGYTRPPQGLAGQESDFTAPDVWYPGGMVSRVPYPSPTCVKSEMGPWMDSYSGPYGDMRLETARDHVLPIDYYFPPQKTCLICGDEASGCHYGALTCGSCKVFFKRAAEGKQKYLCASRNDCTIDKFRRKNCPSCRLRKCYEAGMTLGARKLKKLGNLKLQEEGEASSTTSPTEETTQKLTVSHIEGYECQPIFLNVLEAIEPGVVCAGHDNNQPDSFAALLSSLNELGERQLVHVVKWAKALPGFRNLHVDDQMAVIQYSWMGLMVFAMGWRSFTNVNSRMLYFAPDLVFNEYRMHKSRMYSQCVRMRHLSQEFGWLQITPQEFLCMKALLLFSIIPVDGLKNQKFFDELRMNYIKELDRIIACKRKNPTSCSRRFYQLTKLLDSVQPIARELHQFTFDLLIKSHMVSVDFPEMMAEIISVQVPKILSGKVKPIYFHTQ
Progesterone receptor (Homo sapiens), sequence (P06401 whole entry, looked up): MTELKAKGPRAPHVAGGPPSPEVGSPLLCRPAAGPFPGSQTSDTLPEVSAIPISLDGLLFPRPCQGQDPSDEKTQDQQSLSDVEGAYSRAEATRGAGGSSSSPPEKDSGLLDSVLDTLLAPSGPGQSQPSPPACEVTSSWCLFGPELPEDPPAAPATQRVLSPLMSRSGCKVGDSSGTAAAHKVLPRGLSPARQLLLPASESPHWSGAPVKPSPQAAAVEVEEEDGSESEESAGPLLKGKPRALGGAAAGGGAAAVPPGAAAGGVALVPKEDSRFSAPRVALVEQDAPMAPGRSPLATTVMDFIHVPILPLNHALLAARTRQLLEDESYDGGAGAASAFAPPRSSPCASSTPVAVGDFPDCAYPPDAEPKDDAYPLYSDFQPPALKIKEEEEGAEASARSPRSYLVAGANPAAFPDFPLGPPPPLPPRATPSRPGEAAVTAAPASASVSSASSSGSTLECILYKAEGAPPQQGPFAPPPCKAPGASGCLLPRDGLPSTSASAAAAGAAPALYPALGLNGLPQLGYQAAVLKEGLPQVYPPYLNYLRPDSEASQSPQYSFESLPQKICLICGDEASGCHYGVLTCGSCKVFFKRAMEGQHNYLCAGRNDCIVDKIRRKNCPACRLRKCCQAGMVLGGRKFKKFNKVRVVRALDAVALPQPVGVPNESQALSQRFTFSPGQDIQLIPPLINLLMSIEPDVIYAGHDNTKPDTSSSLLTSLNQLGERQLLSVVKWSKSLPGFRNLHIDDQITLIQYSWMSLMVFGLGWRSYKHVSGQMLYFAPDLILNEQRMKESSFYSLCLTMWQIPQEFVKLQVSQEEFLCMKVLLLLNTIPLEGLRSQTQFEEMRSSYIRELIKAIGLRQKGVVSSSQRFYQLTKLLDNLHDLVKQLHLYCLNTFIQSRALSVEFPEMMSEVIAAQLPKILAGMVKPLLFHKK
Thyrotropin receptor (Homo sapiens), sequence (P16473 whole entry, looked up): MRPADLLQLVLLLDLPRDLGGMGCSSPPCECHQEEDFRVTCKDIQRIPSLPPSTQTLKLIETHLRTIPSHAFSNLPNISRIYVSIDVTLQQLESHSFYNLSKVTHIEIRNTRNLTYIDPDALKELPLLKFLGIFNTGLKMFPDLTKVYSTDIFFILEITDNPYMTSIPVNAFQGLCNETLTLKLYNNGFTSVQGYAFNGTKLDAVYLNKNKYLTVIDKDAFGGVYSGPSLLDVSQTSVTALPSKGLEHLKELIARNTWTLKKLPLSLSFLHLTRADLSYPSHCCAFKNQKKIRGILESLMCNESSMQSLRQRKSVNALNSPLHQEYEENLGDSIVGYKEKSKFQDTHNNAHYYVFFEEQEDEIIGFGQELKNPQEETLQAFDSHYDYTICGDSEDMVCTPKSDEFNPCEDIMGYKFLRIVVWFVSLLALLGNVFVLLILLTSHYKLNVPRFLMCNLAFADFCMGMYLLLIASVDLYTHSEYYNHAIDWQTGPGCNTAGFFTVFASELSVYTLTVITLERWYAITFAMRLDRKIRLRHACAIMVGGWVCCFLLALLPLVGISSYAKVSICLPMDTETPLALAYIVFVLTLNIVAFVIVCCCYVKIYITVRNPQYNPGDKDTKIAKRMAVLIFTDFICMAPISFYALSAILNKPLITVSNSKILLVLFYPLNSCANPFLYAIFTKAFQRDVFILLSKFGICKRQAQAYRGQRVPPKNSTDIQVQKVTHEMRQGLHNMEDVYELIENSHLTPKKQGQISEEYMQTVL
Thyrotropin-releasing hormone receptor (Homo sapiens), sequence (P34981 whole entry, looked up): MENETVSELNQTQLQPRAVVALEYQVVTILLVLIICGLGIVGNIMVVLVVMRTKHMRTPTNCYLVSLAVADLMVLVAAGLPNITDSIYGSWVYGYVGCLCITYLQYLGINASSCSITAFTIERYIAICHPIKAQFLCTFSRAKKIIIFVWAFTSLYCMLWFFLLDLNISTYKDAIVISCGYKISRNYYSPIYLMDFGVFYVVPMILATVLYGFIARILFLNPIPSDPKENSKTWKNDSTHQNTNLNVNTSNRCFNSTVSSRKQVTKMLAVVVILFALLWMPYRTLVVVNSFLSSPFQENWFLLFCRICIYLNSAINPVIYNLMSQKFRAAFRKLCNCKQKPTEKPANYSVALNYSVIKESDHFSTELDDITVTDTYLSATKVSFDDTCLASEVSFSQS

For the compound `Cc1cccc(C)c1N`, the compound was classed as inactive in assay [1], in assay [4], in assay [7], in assay [8], in assay [9] and in assay [13]. Moreover, the call in assay [16] and in assay [17] was inactive. The Potency entry in assay [2], in [3], in assay [5], in assay [6], in assay [10] and in [11] was “inactive” each time. In addition, the Potency result in assay [12], in assay [14] and in [15] was “inactive” each time.
`O=C(O)C1C(C(=O)O)C2(Cl)C(Cl)=C(Cl)C1(Cl)C2(Cl)Cl` (stereo unspecified): the compound was classed as inactive in [1], in [7], in [8], in assay [9] and in assay [13]. Also, the Potency result in assay [2], in assay [3], in assay [5], in assay [6], in [10] and in assay [11] was “inactive” in each case. Further, the Potency entry in assay [12], in assay [18], in assay [14] and in assay [15] was “inactive” throughout.
For `O=S(=O)(O)OOS(=O)(=O)O`, the compound was called inactive in [1], in assay [4], in assay [7], in assay [13] and in assay [17]. The Potency result in assay [2], in [3], in [5], in assay [6], in [10] and in assay [11] was “inactive” each time. Moreover, the Potency entry in assay [12], in [18], in [14] and in [15] was “inactive” throughout.
Regarding `CC(=O)/C=C/c1ccccc1`, the compound was called inactive in [1], in assay [4], in [7], in [8], in assay [9] and in assay [13]. Further, in assay [17], the call was inactive. Further, the Potency entry in assay [2], in assay [3], in [5], in [6], in assay [10] and in assay [11] was “inactive” each time. Moreover, the Potency result in [12], in assay [18], in assay [14] and in assay [15] was “inactive” throughout.
As to `C=C(C)C(=O)OCC(CC)CCCC` (stereo unspecified), the compound was classed as inactive in assay [1], in assay [4], in assay [7], in [8], in [9] and in assay [13]. For the same compound, the result in assay [16] was inactive. Also, the Potency result in assay [2], in assay [3], in assay [6], in [10], in assay [11] and in assay [12] was “inactive” in each case. Also, the Potency result in assay [14] and in assay [15] was “inactive” in each case. Also, in assay [5], the Potency is 55.5 µM (active) and inactive.
Take `CC(C)c1cccc(C(C)C)c1O`: the compound was called inactive in assay [1], in assay [19], in assay [7], in assay [8], in assay [9] and in assay [13]. Moreover, the outcome in [16] and in assay [17] was inactive. In addition, the Potency entry in assay [2], in assay [3], in [5], in [6], in [10] and in assay [11] was “inactive” in each case. The Potency entry in assay [12], in [18], in [14] and in [15] was “inactive” throughout.
Regarding `C=CC(=O)OCC(CC)CCCC` (stereo unspecified), the compound was classed as inactive in [1], in [4], in assay [7], in [8], in [9] and in assay [13]. Besides, the Potency result in assay [2], in assay [3], in assay [5], in [6], in [10] and in assay [11] was “inactive” each time. Further, the Potency result in assay [12], in assay [18], in assay [14] and in assay [15] was “inactive” throughout.
As for `COP(=S)(OC)Oc1ccc(SC)c(C)c1`, the result in assay [1], in [7], in [20], in assay [13], in [16] and in assay [17] was inactive. Besides, the Potency entry in assay [2], in assay [3], in [5], in [6], in [10] and in [11] was “inactive” throughout. The Potency entry in [14] and in assay [15] was “inactive” throughout. Also, in assay [12], the Potency is 13.5 µM (active).
Regarding `N#Cc1ccccn1`, the call in [1], in assay [4], in assay [7], in assay [8], in [9] and in [13] was inactive. Also, the outcome in assay [16] and in assay [17] was inactive. Further, the Potency entry in [2], in assay [3], in assay [5], in assay [6], in [10] and in assay [11] was “inactive” throughout. The Potency result in assay [12], in assay [14] and in assay [15] was “inactive” each time.
